Measured values taken from PubChem BioAssay (Tox21).
Results filed as inconclusive are left out. Active and inactive are the calls of the source. Unless noted, calls follow the shape of the dose curve; as a rule, active = well fitted curve in the direction sought with a large enough effect in the repeat runs; inconclusive = weak or mixed curves; inactive = no such curve, though single readings can be large; an effect the other way counts as inactive or inconclusive.

Tests used:
[1] = target: Aryl hydrocarbon receptor (Homo sapiens) (UniProt P35869); test: qHTS assay to identify small molecule that activate the aryl hydrocarbon receptor (AhR) signaling pathway (AID 743085);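 also: HG2L7.5c1 human HepG2 liver cells with stably integrated DRE-driven firefly reporter; series mostly up to about 70 µM; nearly all actives have a fitted effect of over 15% in size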
Procedure, shortened: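 24 h compound exposure, 37C, HepG2-derived HG2L7.5c1 cells with DRE-responsive luciferase. Readouts: fluorescence viability, then luminescence at room temperature after 30 min.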

[2] = qHTS assay to identify small molecule that activate the aryl hydrocarbon receptor (AhR) signaling pathway - cell viability counter screen (AID 743086);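 also: HepG2 liver cells carrying the AhR DRE luciferase reporter; series mostly up to about 70 µM; nearly all actives have a fitted effect of over 45% in size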
Procedure, shortened: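 HepG2-AhR-luc (HG2L7.5c1) cells, 4000/well, were preincubated 5 h at 37C, exposed to compound in qHTS format for 24 hr at 37C, then given CellTiter-Fluor for 30 min; viability was read as fluorescence in the reporter wells.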

[3] = target: Peroxisome proliferator-activated receptor gamma (Homo sapiens) (UniProt P37231); test: qHTS assay to identify small molecule agonists of the peroxisome proliferator-activated receptor gamma (PPARg) signaling pathway (AID 743094; active = well fitted activation curve with a large enough effect in the signal ratio in the repeat runs, not every such curve was filed as active; the % refers to the signal ratio)
Procedure, shortened: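 Cell-based bla reporter, HEK293H background, PPARg-driven UAS. Pre-incubation 5 h, 37C, 5% CO2. Compound 17 h, 37C. Substrate 1 h RT; fluorescence.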

[4] = qHTS assay to identify small molecule antagonists of the peroxisome proliferator-activated receptor gamma (PPARg) signaling pathway - cell viability counter screen (AID 743194); also: nearly all actives have a fitted effect of over 55% in size
Procedure, shortened: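 PPARg-UAS-bla HEK293H cells were plated, rested 5 h at 37 C, then treated with compounds plus rosiglitazone (50 nM final) for 17 h at 37 C; viability was then read by CellTiter-Glo luminescence after 30 min at room temperature.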

[5] = qHTS assay for small molecule agonists of the antioxidant response element (ARE) signaling pathway - cell viability counter screen (AID 743203; calls by dose curve; also: nearly all actives have a fitted effect of over 55% in size)
Procedure, shortened: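 Measured in the same wells as the beta-lactamase ARE reporter, this read-out is CellTiter-Glo luminescence from HepG2 ARE-bla cells given compounds for 16 hrs.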

[6] = qHTS assay for small molecule activators of the heat shock response signaling pathway - cell viability counter screen (AID 743209); also: nearly all actives have a fitted effect of over 50% in size
Procedure, shortened: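 Same-well multiplex: after 2.5 h room-temperature incubation with LiveBLAzer B/G substrate and fluorescence reading, CellTiter-Glo reagent was added to HSE-bla HeLa cells that had received compound for 5 h at 37 C; luminescence read after 30 min.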

[7] = qHTS assay to identify small molecule agonists of the peroxisome proliferator-activated receptor delta (PPARd) signaling pathway - cell viability counter screen (AID 743211); also: nearly all actives have a fitted effect of over 55% in size
Procedure, shortened: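 Luminescent ATP viability assay (CellTiter-Glo, 30 min RT) in UAS-bla HEK293H cells carrying the PPAR delta reporter construct, 3000 cells/well, after a 17 h compound treatment at 37 C.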

[8] = target: Peroxisome proliferator-activated receptor delta (Homo sapiens) (UniProt Q03181); test: qHTS assay to identify small molecule agonists of the peroxisome proliferator-activated receptor delta (PPARd) signaling pathway (AID 743212; calls by dose curve)
Procedure, shortened: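 Beta-lactamase reporter read by fluorescence (LiveBLAzer B/G FRET, 2 h, room temperature). Test agents, in DMSO, incubated at 37 C with PPARd-bla HEK293H cells.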

[9] = qHTS assay to identify small molecule antagonists of the peroxisome proliferator-activated receptor delta (PPARd) signaling pathway - cell viability counter screen (AID 743213); also: nearly all actives have a fitted effect of over 50% in size
Procedure, shortened: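 Cytotoxicity counter screen: CellTiter-Glo luminescence read 30 min after addition, in the same wells as the reporter assay. There, PPARd UAS-bla HEK293H cells (3000/well) were treated 17 h at 37 C with compound and 300 nM L165041.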

[10] = qHTS assay to identify small molecule agonists of the farnesoid-X-receptor (FXR) signaling pathway - cell viability counter screen (AID 743218); also: nearly all actives have a fitted effect of over 45% in size
Procedure, shortened: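 Readout: CellTiter-Glo luminescence, 30 min RT, multiplexed after the FXR-bla FRET reading. HEK 293T FXR-UAS-bla cells received compound 5 h post-plating and were incubated 16 h at 37 C.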

[11] = qHTS assay to identify small molecule antagonists of the farnesoid-X-receptor (FXR) signaling pathway - cell viability counter screen (AID 743221; active = well fitted cell-killing curve with a large enough effect in the repeat runs, not every such curve was filed as active; also: nearly all actives have a fitted effect of over 50% in size)
Procedure, shortened: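 In GeneBLAzer FXR-UAS-bla HEK 293T cells stimulated with 50 uM chenodeoxycholic acid (final), compounds acted for 16 h at 37 C. Viability was assessed afterwards by CellTiter-Glo luminescence.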

[12] = target: Vitamin D3 receptor (Homo sapiens) (UniProt P11473); test: qHTS assay to identify small molecule agonists of the vitamin D receptor (VDR) signaling pathway (AID 743222; calls by dose curve)
Procedure, shortened: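 Following 4 h attachment at 37C, VDR-bla cells (2,000 per well) received DMSO-dissolved compounds or controls. After 16 h incubation, LiveBLAzer B/G FRET substrate was added and fluorescence read 2 h later at room temperature.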

[13] = qHTS assay to identify small molecule agonists of the vitamin D receptor (VDR) signaling pathway - cell viability counter screen (AID 743224); also: series mostly up to about 63 µM; nearly all actives have a fitted effect of over 50% in size
Procedure, shortened: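 In parallel with the bla FRET readout, cytotoxicity toward VDR-bla cells after 16 h compound exposure was assessed by CellTiter-Glo, with luminescence recorded after a 30 min room-temperature incubation.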

[14] = qHTS assay for small molecule agonists of the antioxidant response element (ARE) signaling pathway (AID 743202; active = well fitted activation curve with a large enough effect in the signal ratio in the repeat runs, not every such curve was filed as active; the % refers to the signal ratio)
Procedure, shortened: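 Following a 16 h, 37 C exposure of reporter HepG2 cells (ARE-driven beta-lactamase, 2,000 cells/well) to compounds, FRET substrate was applied for 2 h at room temperature and fluorescence intensity recorded.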

[15] = qHTS assay for small molecule activators of the heat shock response signaling pathway (AID 743210; active = well fitted activation curve with a large enough effect in the signal ratio in the repeat runs, with a control signal flat, not every such curve was filed as active; the % refers to the signal ratio; also: series mostly up to about 63 µM)
Procedure, shortened: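 Heat shock element–beta-lactamase HeLa reporter cells; qHTS with compounds for 5 h at 37 C; detection by FRET substrate fluorescence after 2.5 h at RT.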

[16] = target: Peroxisome proliferator-activated receptor delta (Homo sapiens) (UniProt Q03181); test: qHTS assay to identify small molecule antagonists of the peroxisome proliferator-activated receptor delta (PPARd) signaling pathway (AID 743215; active = well fitted inhibition curve with a large enough effect in the signal ratio in the repeat runs, not every such curve was filed as active; the % refers to the signal ratio;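 also: cells stimulated with agonist L165041 at 300 nM final during compound exposure; series mostly up to about 62 µM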)
Procedure, shortened: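 Fluorescence from cleaved LiveBLAzer B/G FRET substrate (2 h, room temperature) reports PPARd-driven beta-lactamase in HEK293H UAS-bla cells. Cells had been treated 17 h at 37 C with compound plus 300 nM final L165041.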

[17] = target: Bile acid receptor (Homo sapiens) (UniProt Q96RI1); test: qHTS assay to identify small molecule antagonists of the farnesoid-X-receptor (FXR) signaling pathway (AID 743217; active = well fitted inhibition curve with a large enough effect in the signal ratio in the repeat runs, not every such curve was filed as active; the % refers to the signal ratio)
Procedure, shortened: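 FRET fluorescence after 2 h room-temperature LiveBLAzer loading gives the readout. Prior step: FXR-bla HEK 293T cells, seeded and incubated 5 h, received test compounds plus 50 uM final CDCA for 16 h at 37 °C.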

[18] = target: Bile acid receptor (Homo sapiens) (UniProt Q96RI1); test: qHTS assay to identify small molecule agonists of the farnesoid-X-receptor (FXR) signaling pathway (AID 743220; active = well fitted activation curve with a large enough effect in the signal ratio in the repeat runs, not every such curve was filed as active; the % refers to the signal ratio)
Procedure, shortened: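 FXR-UAS-bla HEK 293T cells carrying a UAS-driven beta-lactamase reporter were plated for 5 h at 37C/5% CO2, then exposed to DMSO-dissolved Tox21 10K compounds for 16 h at 37C. A LiveBLAzer B/G FRET substrate was loaded for 2 h at room temperature before fluorescence reading.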

[19] = target: Vitamin D3 receptor (Homo sapiens) (UniProt P11473); test: qHTS assay to identify small molecule antagonists of the vitamin D receptor (VDR) signaling pathway (AID 743223; active = well fitted inhibition curve with a large enough effect in the signal ratio in the repeat runs, not every such curve was filed as active; the % refers to the signal ratio)
Procedure, shortened: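 Agonist 1alpha,25-dihydroxyvitamin D3 (3 nM in well) was added with each compound to VDR-bla cells preincubated 4 h. Cells stood 16 h at 37C, then FRET substrate 2 h at room temperature; fluorescence intensity recorded.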

[20] = target: Peroxisome proliferator-activated receptor gamma (Homo sapiens) (UniProt P37231); test: qHTS assay to identify small molecule antagonists of the peroxisome proliferator-activated receptor gamma (PPARg) signaling pathway (AID 743191; calls by dose curve; also: series mostly up to about 63 µM; nearly all actives have a fitted effect of over 30% in size)
Procedure, shortened: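 GeneBLAzer PPARg UAS-bla HEK293H cells carrying a UAS-driven beta-lactamase reporter were plated at 3000 cells/well, preincubated 5 h at 37C, then given compound for 17 h at 37C; LiveBLAzer B/G FRET substrate was read after 1 h at room temperature.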

Measured: Potency

Sequence of Peroxisome proliferator-activated receptor gamma (Homo sapiens) (P37231 whole entry, looked up): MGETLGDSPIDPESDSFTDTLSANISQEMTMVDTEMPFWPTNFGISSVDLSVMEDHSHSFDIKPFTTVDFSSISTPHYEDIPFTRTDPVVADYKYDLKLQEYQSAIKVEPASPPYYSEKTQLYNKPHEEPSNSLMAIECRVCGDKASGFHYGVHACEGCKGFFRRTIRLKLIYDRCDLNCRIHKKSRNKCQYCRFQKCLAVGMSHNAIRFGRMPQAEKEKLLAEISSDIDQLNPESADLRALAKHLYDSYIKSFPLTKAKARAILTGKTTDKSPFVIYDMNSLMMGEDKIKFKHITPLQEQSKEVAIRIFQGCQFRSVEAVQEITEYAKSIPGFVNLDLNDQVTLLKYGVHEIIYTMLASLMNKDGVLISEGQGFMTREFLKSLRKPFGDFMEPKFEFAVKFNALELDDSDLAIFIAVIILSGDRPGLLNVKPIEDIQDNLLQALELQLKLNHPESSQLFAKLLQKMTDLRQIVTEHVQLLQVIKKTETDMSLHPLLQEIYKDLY
Sequence of Vitamin D3 receptor (Homo sapiens) (P11473 whole entry, looked up): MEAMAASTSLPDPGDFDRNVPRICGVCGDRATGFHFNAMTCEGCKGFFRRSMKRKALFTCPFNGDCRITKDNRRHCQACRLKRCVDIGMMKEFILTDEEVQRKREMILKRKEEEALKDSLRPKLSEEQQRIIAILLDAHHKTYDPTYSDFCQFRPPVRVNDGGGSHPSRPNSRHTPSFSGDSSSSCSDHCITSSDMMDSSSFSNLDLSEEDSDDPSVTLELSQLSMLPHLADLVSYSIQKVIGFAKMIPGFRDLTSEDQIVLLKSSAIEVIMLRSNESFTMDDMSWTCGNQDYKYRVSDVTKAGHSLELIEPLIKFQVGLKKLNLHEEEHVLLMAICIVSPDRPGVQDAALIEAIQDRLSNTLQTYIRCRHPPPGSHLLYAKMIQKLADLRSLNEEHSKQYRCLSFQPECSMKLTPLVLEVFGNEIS
Sequence of Aryl hydrocarbon receptor (Homo sapiens) (P35869 whole entry, looked up): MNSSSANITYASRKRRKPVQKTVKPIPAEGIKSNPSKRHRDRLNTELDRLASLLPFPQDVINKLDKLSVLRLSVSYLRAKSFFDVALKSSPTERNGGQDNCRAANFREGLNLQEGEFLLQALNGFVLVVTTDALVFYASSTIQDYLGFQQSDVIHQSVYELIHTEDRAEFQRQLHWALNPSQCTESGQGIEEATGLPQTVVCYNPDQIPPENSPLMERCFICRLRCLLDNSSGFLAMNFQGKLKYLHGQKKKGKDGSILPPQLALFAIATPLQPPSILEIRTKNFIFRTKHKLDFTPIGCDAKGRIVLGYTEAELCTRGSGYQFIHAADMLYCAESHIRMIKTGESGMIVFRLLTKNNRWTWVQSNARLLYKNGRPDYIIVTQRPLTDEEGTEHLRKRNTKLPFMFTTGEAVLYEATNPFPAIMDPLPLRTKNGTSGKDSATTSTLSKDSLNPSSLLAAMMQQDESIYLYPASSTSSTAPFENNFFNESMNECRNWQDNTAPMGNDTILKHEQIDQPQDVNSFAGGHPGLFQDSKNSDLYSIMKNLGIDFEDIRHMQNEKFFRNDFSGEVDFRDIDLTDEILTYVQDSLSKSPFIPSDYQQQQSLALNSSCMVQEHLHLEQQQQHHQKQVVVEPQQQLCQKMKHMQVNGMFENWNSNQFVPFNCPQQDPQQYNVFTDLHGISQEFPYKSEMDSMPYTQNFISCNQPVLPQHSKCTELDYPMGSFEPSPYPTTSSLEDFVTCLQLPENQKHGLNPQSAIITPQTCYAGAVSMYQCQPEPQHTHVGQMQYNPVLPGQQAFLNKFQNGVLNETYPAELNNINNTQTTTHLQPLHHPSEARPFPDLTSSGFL
Sequence of Peroxisome proliferator-activated receptor delta (Homo sapiens) (Q03181 whole entry, looked up): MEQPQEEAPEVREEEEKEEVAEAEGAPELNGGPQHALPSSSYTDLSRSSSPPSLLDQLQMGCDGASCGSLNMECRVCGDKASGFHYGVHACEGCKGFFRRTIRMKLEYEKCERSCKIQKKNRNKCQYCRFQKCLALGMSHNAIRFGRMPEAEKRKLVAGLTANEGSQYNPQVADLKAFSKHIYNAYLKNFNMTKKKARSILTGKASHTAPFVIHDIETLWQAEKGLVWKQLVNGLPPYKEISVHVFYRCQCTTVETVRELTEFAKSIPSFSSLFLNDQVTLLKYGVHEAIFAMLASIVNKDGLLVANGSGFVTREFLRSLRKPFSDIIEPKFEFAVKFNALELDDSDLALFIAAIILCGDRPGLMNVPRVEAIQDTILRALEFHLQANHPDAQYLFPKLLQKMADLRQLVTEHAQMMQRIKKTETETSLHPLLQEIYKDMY
Sequence of Bile acid receptor (Homo sapiens) (Q96RI1 whole entry, looked up): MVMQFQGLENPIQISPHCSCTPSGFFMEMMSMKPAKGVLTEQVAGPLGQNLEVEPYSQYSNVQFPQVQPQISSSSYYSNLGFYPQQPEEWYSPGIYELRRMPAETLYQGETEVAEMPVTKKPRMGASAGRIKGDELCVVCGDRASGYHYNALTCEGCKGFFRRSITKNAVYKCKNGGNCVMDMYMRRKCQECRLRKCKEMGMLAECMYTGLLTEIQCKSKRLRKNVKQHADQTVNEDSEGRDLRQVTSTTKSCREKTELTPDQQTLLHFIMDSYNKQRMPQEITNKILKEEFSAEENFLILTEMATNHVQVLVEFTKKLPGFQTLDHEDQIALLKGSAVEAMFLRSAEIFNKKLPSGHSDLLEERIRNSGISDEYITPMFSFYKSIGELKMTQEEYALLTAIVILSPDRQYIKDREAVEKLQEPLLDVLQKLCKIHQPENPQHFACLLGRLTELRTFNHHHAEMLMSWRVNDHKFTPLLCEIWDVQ

C=CCN(CC=C)CC=C
not listed: [14] | [15] | [16] | [17] | [18] | [19] | [20]
inactive: all other assays above

CC(=O)SCC(CC(=O)c1ccc(C)cc1)C(=O)O (stereo unspecified)
not listed: [6] | [10] | [20]
inactive: all other assays above

CC(C)(O)CCCC1=CCC(C=O)CC1 (stereo unspecified)
not listed: [12] | [14] | [17] | [18] | [19] | [20]
inactive: all other assays above

CCO/C=C1\N=C(c2ccccc2)OC1=O
not listed: [7] | [12] | [17] | [18] | [19] | [20]
inactive: all other assays above

COc1ccc(Cl)cc1C
not listed: [6] | [8] | [11] | [16] | [17] | [18] | [19] | [20]
inactive: all other assays above

CC(C)OC(=O)C(C(=O)OC(C)C)=C1SC=CS1
not listed: [6] | [14] | [15] | [17] | [18] | [20]
inactive: all other assays above

O=C(O)CCCCCCCCCC(=O)O
not listed: [6] | [17] | [18] | [19] | [20]
inactive: all other assays above

Cc1ccc(O)c([N+](=O)[O-])c1
not listed: [4] | [7] | [12] | [20]
inactive: all other assays above

CC1(C)C(=O)C(C)(C)C1=O
not listed: [3] | [7] | [11] | [12] | [19] | [20]
inactive: all other assays above

CC/C=C/CCCCCCCCCCOC(C)=O
not listed: [4] | [7] | [17] | [18] | [20]
inactive: all other assays above

COC(C)(C)CC(C)=O
not listed: [4] | [9] | [15] | [19] | [20]
inactive: all other assays above

Cc1cccc(N)n1
not listed: [1] | [9] | [11] | [16] | [18] | [19]
inactive: all other assays above

CCCCN1C(=O)c2ccccc2C1=O
not listed: [3] | [8] | [9] | [16] | [18] | [19] | [20]
inactive: all other assays above
